Measurements published in ChEMBL document CHEMBL1961873, “Compounds: GSK PKIS; Assays: Nanosyn kinase panel” (2012).

Tests used:
[1] = biological target: RAC-alpha serine/threonine-protein kinase (Homo sapiens) (UniProt P31749); conditions: at 0.1 µM
[2] = biological target: RAC-alpha serine/threonine-protein kinase (Homo sapiens) (UniProt P31749); conditions: at 1 µM
[3] = biological target: RAC-beta serine/threonine-protein kinase (Homo sapiens) (UniProt P31751); conditions: at 0.1 µM
[4] = biological target: RAC-beta serine/threonine-protein kinase (Homo sapiens) (UniProt P31751); conditions: at 1 µM
[5] = biological target: RAC-gamma serine/threonine-protein kinase (Homo sapiens) (UniProt Q9Y243); conditions: at 0.1 µM
[6] = biological target: RAC-gamma serine/threonine-protein kinase (Homo sapiens) (UniProt Q9Y243); conditions: at 1 µM
[7] = biological target: G protein-coupled receptor kinase 6 (Homo sapiens) (UniProt P43250); conditions: at 0.1 µM
[8] = biological target: G protein-coupled receptor kinase 6 (Homo sapiens) (UniProt P43250); conditions: at 1 µM
[9] = biological target: T1, Rhodopsin kinase GRK7 (Homo sapiens) (UniProt Q8WTQ7); conditions: at 0.1 µM
T1 sequence (whole entry): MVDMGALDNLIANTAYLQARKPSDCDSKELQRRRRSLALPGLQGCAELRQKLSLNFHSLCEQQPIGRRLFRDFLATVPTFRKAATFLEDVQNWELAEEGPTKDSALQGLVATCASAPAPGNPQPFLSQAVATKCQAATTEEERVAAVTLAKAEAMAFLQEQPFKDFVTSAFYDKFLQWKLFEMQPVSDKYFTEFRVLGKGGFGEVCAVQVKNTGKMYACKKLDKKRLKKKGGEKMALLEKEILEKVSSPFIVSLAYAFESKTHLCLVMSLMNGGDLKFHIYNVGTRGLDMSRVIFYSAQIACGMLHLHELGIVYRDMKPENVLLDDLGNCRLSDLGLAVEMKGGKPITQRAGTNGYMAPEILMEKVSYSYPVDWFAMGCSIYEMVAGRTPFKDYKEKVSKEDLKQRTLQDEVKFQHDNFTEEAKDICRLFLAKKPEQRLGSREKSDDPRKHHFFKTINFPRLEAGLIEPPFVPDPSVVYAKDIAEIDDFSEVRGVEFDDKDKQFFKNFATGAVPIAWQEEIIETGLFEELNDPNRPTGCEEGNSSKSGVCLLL

[10] = biological target: T1, Rhodopsin kinase GRK7 (Homo sapiens); conditions: at 1 µM
[11] = biological target: Serine/threonine-protein kinase MRCK alpha (Homo sapiens) (UniProt Q5VT25); conditions: at 0.1 µM
[12] = biological target: Serine/threonine-protein kinase MRCK alpha (Homo sapiens) (UniProt Q5VT25); conditions: at 1 µM
[13] = biological target: Serine/threonine-protein kinase MRCK beta (Homo sapiens) (UniProt Q9Y5S2); conditions: at 0.1 µM
[14] = biological target: Serine/threonine-protein kinase MRCK beta (Homo sapiens) (UniProt Q9Y5S2); conditions: at 1 µM
[15] = biological target: Ribosomal protein S6 kinase alpha-5 (Homo sapiens) (UniProt O75582); conditions: at 0.1 µM
[16] = biological target: Ribosomal protein S6 kinase alpha-5 (Homo sapiens) (UniProt O75582); conditions: at 1 µM
[17] = biological target: Ribosomal protein S6 kinase alpha-4 (Homo sapiens) (UniProt O75676); conditions: at 0.1 µM
[18] = biological target: Ribosomal protein S6 kinase alpha-4 (Homo sapiens) (UniProt O75676); conditions: at 1 µM
[19] = biological target: Ribosomal protein S6 kinase beta-1 (Homo sapiens) (UniProt P23443); conditions: at 0.1 µM
[20] = biological target: Ribosomal protein S6 kinase beta-1 (Homo sapiens) (UniProt P23443); conditions: at 1 µM

Chain of Serine/threonine-protein kinase MRCK beta (Homo sapiens) (Q9Y5S2 whole entry): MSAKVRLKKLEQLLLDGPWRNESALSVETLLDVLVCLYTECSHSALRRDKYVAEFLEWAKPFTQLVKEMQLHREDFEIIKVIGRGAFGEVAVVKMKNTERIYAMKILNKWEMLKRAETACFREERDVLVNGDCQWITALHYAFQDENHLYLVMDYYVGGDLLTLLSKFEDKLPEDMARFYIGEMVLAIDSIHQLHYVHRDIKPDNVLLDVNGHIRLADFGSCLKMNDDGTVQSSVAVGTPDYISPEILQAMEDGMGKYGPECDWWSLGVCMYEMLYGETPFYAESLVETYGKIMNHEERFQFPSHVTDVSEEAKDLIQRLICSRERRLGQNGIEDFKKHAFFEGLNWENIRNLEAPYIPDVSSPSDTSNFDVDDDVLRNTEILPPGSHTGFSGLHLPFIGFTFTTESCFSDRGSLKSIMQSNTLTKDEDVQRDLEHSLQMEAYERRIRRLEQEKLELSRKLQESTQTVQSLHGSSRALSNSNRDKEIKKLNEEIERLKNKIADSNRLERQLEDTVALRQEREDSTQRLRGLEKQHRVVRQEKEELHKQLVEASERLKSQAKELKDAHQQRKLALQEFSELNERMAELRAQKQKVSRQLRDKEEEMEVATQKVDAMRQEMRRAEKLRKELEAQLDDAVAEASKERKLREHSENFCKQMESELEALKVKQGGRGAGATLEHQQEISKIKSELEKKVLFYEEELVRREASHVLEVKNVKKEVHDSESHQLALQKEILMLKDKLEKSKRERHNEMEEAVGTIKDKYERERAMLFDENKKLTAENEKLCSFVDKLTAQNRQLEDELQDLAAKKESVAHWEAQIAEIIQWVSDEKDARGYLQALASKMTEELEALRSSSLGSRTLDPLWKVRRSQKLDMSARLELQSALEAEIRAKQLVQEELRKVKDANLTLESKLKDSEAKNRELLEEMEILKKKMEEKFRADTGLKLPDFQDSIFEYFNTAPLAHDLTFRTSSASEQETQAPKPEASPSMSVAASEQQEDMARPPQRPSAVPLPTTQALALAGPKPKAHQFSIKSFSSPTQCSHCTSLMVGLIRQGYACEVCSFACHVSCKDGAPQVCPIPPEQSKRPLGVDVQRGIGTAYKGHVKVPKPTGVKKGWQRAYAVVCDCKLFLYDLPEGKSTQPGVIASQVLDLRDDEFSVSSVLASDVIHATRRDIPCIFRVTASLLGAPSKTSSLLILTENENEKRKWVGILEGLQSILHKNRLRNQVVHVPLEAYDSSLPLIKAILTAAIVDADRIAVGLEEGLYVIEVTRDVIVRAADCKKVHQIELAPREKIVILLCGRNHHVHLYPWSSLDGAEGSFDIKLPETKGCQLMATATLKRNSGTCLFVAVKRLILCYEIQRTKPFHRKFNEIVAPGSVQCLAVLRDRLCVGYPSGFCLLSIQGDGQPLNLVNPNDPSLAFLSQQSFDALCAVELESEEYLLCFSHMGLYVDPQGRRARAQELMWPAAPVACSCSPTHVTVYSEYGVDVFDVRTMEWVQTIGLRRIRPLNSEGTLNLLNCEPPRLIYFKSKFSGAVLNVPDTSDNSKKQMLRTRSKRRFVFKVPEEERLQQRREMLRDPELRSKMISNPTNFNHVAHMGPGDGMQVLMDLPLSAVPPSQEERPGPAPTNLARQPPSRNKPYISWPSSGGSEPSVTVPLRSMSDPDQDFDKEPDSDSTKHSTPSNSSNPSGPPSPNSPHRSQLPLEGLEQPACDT
Chain of RAC-alpha serine/threonine-protein kinase (Homo sapiens) (P31749 whole entry): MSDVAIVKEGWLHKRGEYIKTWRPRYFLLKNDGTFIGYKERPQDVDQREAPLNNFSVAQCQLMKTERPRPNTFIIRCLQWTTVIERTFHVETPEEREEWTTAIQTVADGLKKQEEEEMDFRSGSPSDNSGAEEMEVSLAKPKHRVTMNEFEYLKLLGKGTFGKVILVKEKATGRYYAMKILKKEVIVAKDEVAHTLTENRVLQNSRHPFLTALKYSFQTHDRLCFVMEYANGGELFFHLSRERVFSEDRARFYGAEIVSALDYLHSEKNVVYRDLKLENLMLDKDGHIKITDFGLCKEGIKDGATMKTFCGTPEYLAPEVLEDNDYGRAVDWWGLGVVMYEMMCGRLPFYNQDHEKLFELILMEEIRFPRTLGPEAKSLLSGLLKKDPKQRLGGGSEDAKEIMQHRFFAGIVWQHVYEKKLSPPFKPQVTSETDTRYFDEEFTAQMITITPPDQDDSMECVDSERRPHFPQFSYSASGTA
Chain of RAC-beta serine/threonine-protein kinase (Homo sapiens) (P31751 whole entry): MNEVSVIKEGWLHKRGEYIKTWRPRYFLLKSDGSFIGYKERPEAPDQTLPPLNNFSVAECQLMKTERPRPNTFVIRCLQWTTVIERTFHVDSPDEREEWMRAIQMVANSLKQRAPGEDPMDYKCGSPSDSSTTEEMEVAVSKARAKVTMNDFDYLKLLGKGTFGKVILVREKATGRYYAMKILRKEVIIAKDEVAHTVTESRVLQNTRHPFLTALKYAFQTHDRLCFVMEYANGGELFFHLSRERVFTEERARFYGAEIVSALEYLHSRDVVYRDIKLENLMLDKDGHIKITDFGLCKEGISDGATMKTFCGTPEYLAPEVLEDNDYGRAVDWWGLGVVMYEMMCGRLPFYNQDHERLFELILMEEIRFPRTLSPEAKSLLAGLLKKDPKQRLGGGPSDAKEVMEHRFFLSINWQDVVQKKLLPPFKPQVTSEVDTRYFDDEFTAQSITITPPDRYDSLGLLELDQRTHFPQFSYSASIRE
Chain of Serine/threonine-protein kinase MRCK alpha (Homo sapiens) (Q5VT25 whole entry): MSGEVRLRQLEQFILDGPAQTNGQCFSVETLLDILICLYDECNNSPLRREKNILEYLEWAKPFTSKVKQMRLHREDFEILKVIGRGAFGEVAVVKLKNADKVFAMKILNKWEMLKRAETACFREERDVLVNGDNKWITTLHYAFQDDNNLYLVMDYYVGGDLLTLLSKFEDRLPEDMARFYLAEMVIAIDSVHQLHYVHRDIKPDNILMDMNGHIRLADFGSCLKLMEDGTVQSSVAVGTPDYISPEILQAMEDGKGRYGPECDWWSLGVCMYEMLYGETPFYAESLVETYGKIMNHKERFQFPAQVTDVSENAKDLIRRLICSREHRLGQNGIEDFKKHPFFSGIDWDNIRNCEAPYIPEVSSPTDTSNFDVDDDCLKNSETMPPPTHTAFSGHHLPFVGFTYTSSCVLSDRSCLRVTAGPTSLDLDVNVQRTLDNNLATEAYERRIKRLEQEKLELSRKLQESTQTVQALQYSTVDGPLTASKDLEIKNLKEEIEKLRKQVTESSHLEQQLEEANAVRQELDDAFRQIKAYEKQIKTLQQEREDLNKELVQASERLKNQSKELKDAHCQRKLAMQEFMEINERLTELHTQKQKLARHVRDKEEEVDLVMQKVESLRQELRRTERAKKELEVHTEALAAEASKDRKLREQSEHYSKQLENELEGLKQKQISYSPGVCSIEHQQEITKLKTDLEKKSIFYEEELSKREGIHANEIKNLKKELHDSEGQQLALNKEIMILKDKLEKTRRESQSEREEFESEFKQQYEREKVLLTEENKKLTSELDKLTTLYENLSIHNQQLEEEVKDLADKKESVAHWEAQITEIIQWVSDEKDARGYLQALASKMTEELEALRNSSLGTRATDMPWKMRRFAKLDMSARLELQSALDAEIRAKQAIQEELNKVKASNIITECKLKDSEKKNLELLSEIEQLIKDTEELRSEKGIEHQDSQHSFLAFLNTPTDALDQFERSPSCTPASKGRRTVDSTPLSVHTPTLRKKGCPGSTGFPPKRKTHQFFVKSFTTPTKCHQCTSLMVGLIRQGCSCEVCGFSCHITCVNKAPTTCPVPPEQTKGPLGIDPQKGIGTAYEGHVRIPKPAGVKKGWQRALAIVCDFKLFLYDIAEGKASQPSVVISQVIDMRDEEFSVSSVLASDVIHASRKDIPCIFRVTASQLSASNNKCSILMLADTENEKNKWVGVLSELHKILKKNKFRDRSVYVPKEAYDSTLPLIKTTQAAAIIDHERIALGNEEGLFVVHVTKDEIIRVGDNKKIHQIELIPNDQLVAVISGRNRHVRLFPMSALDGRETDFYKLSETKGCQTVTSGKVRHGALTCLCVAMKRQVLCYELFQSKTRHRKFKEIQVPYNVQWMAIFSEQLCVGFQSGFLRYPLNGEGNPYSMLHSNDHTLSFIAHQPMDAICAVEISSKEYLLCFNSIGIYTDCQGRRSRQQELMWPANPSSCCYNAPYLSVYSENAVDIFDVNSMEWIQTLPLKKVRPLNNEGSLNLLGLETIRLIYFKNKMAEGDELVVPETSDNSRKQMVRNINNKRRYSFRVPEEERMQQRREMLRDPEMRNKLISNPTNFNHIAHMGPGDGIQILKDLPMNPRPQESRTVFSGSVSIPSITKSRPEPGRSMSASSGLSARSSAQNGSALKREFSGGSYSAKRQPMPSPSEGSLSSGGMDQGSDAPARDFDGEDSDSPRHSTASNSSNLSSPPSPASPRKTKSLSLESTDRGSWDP
Chain of Ribosomal protein S6 kinase beta-1 (Homo sapiens) (P23443 whole entry, looked up): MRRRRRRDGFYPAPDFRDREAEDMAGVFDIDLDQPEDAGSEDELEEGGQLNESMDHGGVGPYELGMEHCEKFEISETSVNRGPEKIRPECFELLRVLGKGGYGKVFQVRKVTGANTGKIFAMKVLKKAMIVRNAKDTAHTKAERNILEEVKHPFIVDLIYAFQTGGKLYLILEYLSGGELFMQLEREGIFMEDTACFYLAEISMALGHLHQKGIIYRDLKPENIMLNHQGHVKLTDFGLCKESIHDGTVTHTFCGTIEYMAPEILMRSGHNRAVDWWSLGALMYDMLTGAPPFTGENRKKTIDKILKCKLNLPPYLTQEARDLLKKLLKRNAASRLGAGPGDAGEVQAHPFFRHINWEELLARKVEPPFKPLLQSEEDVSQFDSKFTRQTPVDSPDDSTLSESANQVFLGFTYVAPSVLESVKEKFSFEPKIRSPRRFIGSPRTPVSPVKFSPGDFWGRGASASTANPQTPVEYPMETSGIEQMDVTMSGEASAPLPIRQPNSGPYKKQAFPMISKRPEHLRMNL

Structure (SMILES)	inhibition [1] [%]	inhibition [2] [%]	inhibition [3] [%]	inhibition [4] [%]	inhibition [5] [%]	inhibition [6] [%]	inhibition [7] [%]	inhibition [8] [%]	inhibition [9] [%]	inhibition [10] [%]	inhibition [11] [%]	inhibition [12] [%]	inhibition [13] [%]	inhibition [14] [%]	inhibition [15] [%]	inhibition [16] [%]	inhibition [17] [%]	inhibition [18] [%]	inhibition [19] [%]	inhibition [20] [%]
COc1cccc(-c2c[nH]c3c(N/N=C/c4ccncc4)ncnc23)c1	1.29	0.32	1.22	-0.06	1.48	-0.22	-1.66	-7.11	0.28	-6.92	0.71	6.35	0.92	5.25	8.98	9.82	2.85	4.13	2.85	8.54
COc1cccc(-n2ncc3c(N/N=C/c4ccc(F)cc4)ncnc32)c1	0.98	0.49	2	1.56	1.42	0.92	5.53	7.7	3.44	19.5	-0.63	1.53	-0.45	0.66	4.05	4.15	2.78	4.13	1.73	3.51
CNC(=O)c1cncc(/C=C/c2ccccc2Cl)c1	0.07	1.96	0.21	0.07	-0.57	0.32	1.74	10.9	2.3	10.8	1.52	2.33	-0.05	0.26	3.05	3.68	1.83	1.78	0.27	0.23
c1ccc(COc2ccc(Nc3ncnc4ccc(-c5ccco5)cc34)cc2)cc1	0.02	0.01	-0.87	0.43	0.39	2.23	-0.04	4.75	5.57	5.11	-3.21	-2.24	0.9	-0.9	0.07	-1.17	2.09	1.67	0.5	0.07
CC(C)COC(=O)c1ccc2c(c1)/C(=C/Nc1ccc(S(N)(=O)=O)cc1)C(=O)N2	1.6	2.22	0.67	1.73	1.5	6.82	1.33	10.1	-4.26	9.41	3.02	6.98	3.62	12.7	3.88	11.6	5.45	20.9	3	18.1
CN1CCC(n2cnc(-c3ccc(F)cc3)c2-c2ccnc(N)n2)CC1	0.24	0.29	0.39	0.66	2.57	2.05	1.6	2.25	3.11	5.7	1.47	1.4	-1.13	1.3	0.55	2.23	0.42	3.67	-0.73	1.36
O=C(Nc1n[nH]c2cc(-c3ccc(F)cc3)ccc12)C1CC1	0.61	1.36	1.62	1.6	0.49	1.05	1.59	1.04	4.1	7.25	0.19	0.87	0.84	5.66	13.8	13.6	6.38	8.25	2	2.94
COc1ccc2c(-c3ccnc(Nc4cccc(OC(F)(F)F)c4)n3)cnn2n1	0.95	0.97	2.41	1.51	1.3	1.57	4.64	5.84	5.16	4.9	-0.42	2.27	0.42	-0.61	4.58	4.54	2.99	7.19	3.11	3.7
CCn1cc(-c2ccnc3[nH]ccc23)c(-c2cccc(NC(=O)Nc3ccc(OCc4ccccc4)cc3)c2)n1	1.5	1.68	1.8	3.99	0.23	2.59	-2.36	0.99	3.4	-2.29	-4.2	4.85	-0.78	-0.56	-0.53	-2.01	1.02	0.39	-0.04	-0.6
Cc1ccc2c(-c3ccnc(Nc4ccccc4)n3)c(-c3ccc(F)cc3)nn2n1	0.59	0.99	2.02	1.95	1.53	1.01	0.38	-3.54	1.12	-6.29	1.01	7.71	1.04	1.94	3.46	3.65	0.97	3.78	1.87	3.16
CC(=O)NCc1cccc(C#Cc2cncnc2Nc2ccc(OCc3cccc(F)c3)c(Cl)c2)c1	-0.84	-1.16	-0.39	0.71	0.73	0.47	1.84	3.06	-1.42	7.96	0.23	-0.33	0.09	1.09	-4.98	-3.7	0.45	4	0.26	0.74
Clc1ccc(-c2nn3ncccc3c2-c2ccnc(Nc3ccccc3)n2)cc1	0.13	0.62	0.64	1.15	1.22	-0.89	2.85	1.72	3.88	-1.87	-0.06	0.52	0.76	1.28	0.64	2.07	1	2.91	0.57	-0.24
COc1cc2c(cc1Nc1nc(Nc3ccsc3C(N)=O)c3cc[nH]c3n1)N(C(=O)CN(C)C)CCC2(C)C	1.26	0.48	2.13	2.14	0.83	2.54	49.5	87.2	34.2	63.2	2.48	6.74	4.54	14.9	4.6	8.3	5.18	13.8	2.7	4.93
